The source of these data is PubChem BioAssay AID1839 (Johns Hopkins Ion Channel Center, 2009).

In all, about 2,400 compounds went through this assay and about 220 (9.2%) were called active. This excerpt belongs to a sample that is enriched for actives. Unmarked numbers belong to inactive results.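 The calls were made as follows: active = signal change above the mean of dofetilide-free buffer controls plus 3 SD, so a positive margin; inactive = the rest.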

This test is described as follows: thallium signal changes without hERG – cell-based, CHO-K1 parental line, FluxOR thallium flux, counter-screen for hERG block protection project, confirmation (AID 1839).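 Also: compounds applied alone with no dofetilide to cells lacking hERG.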 As to conditions: CHO-K1 parental cells, FluxOR thallium flux fluorescence; at 10 µM.
As for `CC(C)CSC1=NSC2=NC(=O)/C(=C\c3ccccc3)C(=N)N12`, the signal change vs control minus 3*SD hit threshold (margin above threshold, higher = more increase) is -21.5%.
To `Cc1nnc(SCc2cc(=O)oc3cc(O)ccc23)n1Cc1ccccc1` belongs -27.2%; to `CC(C)(C)NC(=O)CN(C(=O)CS(=O)CC(=O)Nc1ccc(F)cc1)c1cccc(F)c1` (stereo unspecified), -27.9%.
Turning to `O=Cc1cc(-c2ccccc2)[nH]c1-c1ccccc1`, the signal change vs control minus 3*SD hit threshold (margin above threshold, higher = more increase) is -28.6%.
To `COc1ccc(C(=O)NNC(=O)C(=O)Nc2cccc3ccccc23)cc1` belongs 12.2% (active); to `Cc1ccc(Nc2nc(C)cs2)cc1`, -10.7%; to `Cc1cccc(NC(=O)CN2C(=O)S/C(=C\c3ccc(-c4cccc(C(=O)O)c4C)o3)C2=O)c1`, -29.7%.
To `COc1ccc(-n2nc(C(=O)NCC(=O)NCc3ccc(F)cc3)c3ccccc3c2=O)cc1OC` belongs -26.4%.
Regarding `O=C(NC(=S)N1CCCCCC1)c1ccc(Cl)cc1Cl`, the signal change vs control minus 3*SD hit threshold (margin above threshold, higher = more increase) is -16.7%.
Under `COC(=O)C1=C(C)NC2=C(C(=O)CCC2)C1c1ccc(-c2ccsc2C(=O)OC)o1` (stereo unspecified) stands -17.8%; under `COC(=O)C1=NN(C(=O)c2cccc(Br)c2)C(O)(c2ccc(Cl)cc2)C1` (stereo unspecified), 64.5% (active); under `O=C(NC(=S)Nc1ccc(N2CCCCC2)cc1)c1ccco1`, 9.4% (active).
Under `COCCNC(=O)C(c1ccncc1)N(C(=O)Cn1nnc2ccccc21)c1ccc(OC)cc1` (stereo unspecified) stands -24.4%; under `CCOC(=O)NC(=O)/C(C#N)=N\Nc1ccc(Cl)cc1`, -36.7%; under `CCC(=O)NC(=S)NNC(=O)c1ccccc1[N+](=O)[O-]`, -28%.
To `Cc1cc(C(=O)NNC(=O)c2cccs2)nn1C(C)(C)C` belongs -25.3%; to `Cc1ccc(S(=O)(=O)N(C)C)cc1NC(=S)NC(C)CCCC(C)C` (stereo unspecified), -30.7%; to `COc1ccc(C(=O)CC(=O)C(=O)Nc2ccccc2C(F)(F)F)cc1`, -24.1%.
In the case of `CCCCNC(=O)N1CCCC(C(=O)c2cc(C)c(OC)c(C)c2)C1` (stereo unspecified), the signal change vs control minus 3*SD hit threshold (margin above threshold, higher = more increase) was -38%.
Under `COc1ccc(C(=O)NC(=S)N2CCC(C)CC2)cc1` stands -29%; under `CSc1nsc(SCC(=O)Nc2ccccc2C(=O)O)n1`, -22.4%; under `CCOC(=O)c1c(-c2ccccc2)csc1NC(=S)NC`, -10.9%.
Under `Cc1cccc(N=Cc2cc(Br)cc(Cl)c2O)c1` stands 3.2% (active).
To `S=c1[nH]nc(-c2cccs2)n1/N=C/c1c(Cl)cccc1Cl` belongs -17.3%; to `O=C(CN1C(=O)S/C(=C\c2cccs2)C1=O)Nc1ccc(C(=O)O)c(O)c1`, -0.8%.
Turning to `CSc1nc2sc3c(c2c(=S)[nH]1)CC(C)(C)OC3`, the signal change vs control minus 3*SD hit threshold (margin above threshold, higher = more increase) was 31.8% (active).
As for `CC(=O)c1c(N2CCCC2)[nH]c(-c2ccccc2)nc1=S`, the signal change vs control minus 3*SD hit threshold (margin above threshold, higher = more increase) was -21.2%.
To `CCSc1nc(=S)cc(C)[nH]1` belongs 26.3% (active).
To `CCc1cc(=O)[nH]c(SCc2ccc(C)cc2)n1` belongs -28.5%.
Under `COc1ccc(-c2csc(NC(=S)NC(=O)c3ccco3)n2)cc1Br` stands -15.8%; under `Cc1ccc2nc(NC(=S)NC(=O)c3ccco3)sc2c1`, 13.7% (active).
On to `O=c1c2cc(Cl)ccc2nc(-c2ccccc2)n1O`, for which the signal change vs control minus 3*SD hit threshold (margin above threshold, higher = more increase) was -7.8%.
Under `NNC(=O)CNc1ccccc1Cl` stands -26%; under `O=C1C(c2ccccc2)C(c2ccccc2)NC(c2ccccc2)C1c1ccccc1` (stereo unspecified), -27.2%.
Turning to `Cc1c(-c2ccn[nH]2)cc(NC(=O)c2ccc(Cl)cc2)c(=O)n1N`, the signal change vs control minus 3*SD hit threshold (margin above threshold, higher = more increase) is -40%.
To `C[n+]1ccccc1/C=C/c1c(F)cccc1F` belongs -21.1%; to `O=c1c(-c2ccccc2)[n+]([O-])c2ccccc2n1O`, -26.3%; to `C=CCN(CC=C)C(=S)NC(=O)c1ccc(OC)c(Br)c1`, 4.6% (active).
To `Cc1cc([N+](=O)[O-])ccc1-c1ccc(C2Nc3ccccc3C(=O)N2O)o1` (stereo unspecified) belongs -18.3%; to `CCn1c(SC(C)C(=O)O)nc2sc3c(c2c1=O)CCC3` (stereo unspecified), -5.9%.
To `O=C(NC(=S)Nc1nc2ccccc2s1)c1cccs1` belongs -8.5%; to `CCOC(=O)c1c(-c2ccc(C)o2)csc1NC(=S)NC(=O)N(C)C`, -14.3%.
For the molecule `O=c1c2ccccc2nc(-c2ccc(Cl)c(Cl)c2)n1O`, the signal change vs control minus 3*SD hit threshold (margin above threshold, higher = more increase) was 20.1% (active).
Under `O=C1c2cccc3cccc(c23)C(=O)C1(O)O` stands -20.6%; under `O=C(O)CCCCCNc1nc(=S)[nH]c2ccccc12`, -17.7%.
To `O=C(NC(=S)Nc1cccc(Cl)c1N1CCCCC1)c1ccco1` belongs -27.7%.
Under `CC(NC(=O)CCNC(=O)c1ccco1)c1ccc(F)cc1` (stereo unspecified) stands -35.2%; under `O=C(Nc1nc(=S)ss1)c1ccc(Cl)cc1Cl`, 56.5% (active).
For the molecule `Cn1c(=O)c(Sc2ccccc2)c(O)c2ccccc21`, the signal change vs control minus 3*SD hit threshold (margin above threshold, higher = more increase) is -14.2%.
Under `COc1cccc(OCC(=O)NNC(=O)C(=O)Nc2cccc(C)c2)c1` stands 0.8% (active).
To `C=CCNC(=S)Nc1sc2c(c1C(=O)OCC)CC(C)(CC)OC2` (stereo unspecified) belongs -1.5%.
Take `COc1ccc(NC(=O)CNC(=O)c2cccs2)cc1Cl`: the signal change vs control minus 3*SD hit threshold (margin above threshold, higher = more increase) is -23.5%.
To `O=c1c2ccccc2[nH]c(=S)n1C1CCCCC1` belongs -31.6%; to `Cc1ccccc1NC1=NC(=S)N(c2ccccc2)C12CCCCC2`, -2.6%; to `O=c1c2ccc(Cl)cc2nc(-c2cccc(C(F)(F)F)c2)n1O`, 66.5% (active).
To `O=[N+]([O-])c1ccc(Nc2ccccc2F)nc1` belongs -20.1%; to `Cc1cc(NC(=O)/C(C#N)=C/c2ccco2)n(-c2ccccc2)n1`, -40.7%.
Under `O=C(NC(=S)Nc1ccccc1)c1csnn1` stands 50.8% (active); under `COC(=O)CC1C(=O)NCCN1C(=S)NC(=O)c1sc2ccccc2c1Cl` (stereo unspecified), -17.8%.
Turning to `CCNC(=S)Nc1nc2c(cc1C(=O)OCC)CCCC2`, the signal change vs control minus 3*SD hit threshold (margin above threshold, higher = more increase) is -12.5%.
Under `CCCCn1c(-c2csc(C(C)C)c2)n[nH]c1=S` stands -20.9%.
To `CCCn1c(CC)nc([N+](=O)[O-])c1S(=O)(=O)c1ccccc1` belongs -15.2%.
Regarding `CC(=O)c1c(C)[nH]c(-c2ccccc2)nc1=S`, the signal change vs control minus 3*SD hit threshold (margin above threshold, higher = more increase) was -20.4%.
Under `COc1ccc(N2C(=O)/C(=C/c3cccs3)NC2=S)cc1` stands -29.8%; under `CCOc1ccc(N(CC)C(=O)COc2cc(=O)n(C)c3ccccc23)cc1`, -18.3%.
Under `Cc1ccc(-c2nc3ccccc3c(=O)n2O)cc1` stands -12.7%.
On to `O=C(NC(=S)Nc1ccc(N2CCOCC2)c(Cl)c1)c1sc2ccccc2c1Cl`, for which the signal change vs control minus 3*SD hit threshold (margin above threshold, higher = more increase) was -3.9%.
As to `CCOc1ccc2nc(N3C(=O)/C(=C/c4ccc(Cl)cc4)NC3=S)sc2c1`, the signal change vs control minus 3*SD hit threshold (margin above threshold, higher = more increase) is -25%.
In the case of `Cc1cccc(NC(=S)NC(=O)c2ccc(Br)o2)c1C`, the signal change vs control minus 3*SD hit threshold (margin above threshold, higher = more increase) is -13.6%.
To `CCOC(=O)c1c(O)c2ccccc2n(C)c1=O` belongs -25%.
Under `Cc1ccc(C(=O)NC(=S)N(C)C2CCCCC2)cc1` stands -21.2%.
Under `COc1ccc(C)cc1NC(=O)C(=O)NNC(=O)c1ccco1` stands 23.7% (active).
Take `COc1ccc(NC(=S)NC(NC(=O)c2cccc3ccccc23)C(Cl)(Cl)Cl)c([N+](=O)[O-])c1` (stereo unspecified): the signal change vs control minus 3*SD hit threshold (margin above threshold, higher = more increase) is -33.1%.
`C=CCSc1nc2sc3c(c2c(=O)n1CC)CCc1ccccc1-3`: the signal change vs control minus 3*SD hit threshold (margin above threshold, higher = more increase) is -22.2%.
As for `Oc1c(N=NC(=S)Nc2ccccc2F)c2ccccc2n1Cc1ccccc1`, the signal change vs control minus 3*SD hit threshold (margin above threshold, higher = more increase) is -17.5%.
Under `COc1ccccc1CNC(=O)COC(=O)c1ccccn1` stands -28.9%; under `N=C1C(=O)OCC1c1cc(Cl)ccc1NC(=O)Nc1ccccc1` (stereo unspecified), -31.4%; under `Cc1ccc(C(C)NC(=O)c2cccs2)cc1C` (stereo unspecified), -16.2%.
Under `S=c1[nH]cnc2scc(-c3ccccc3)c12` stands -3.2%.
Turning to `O=C(O)c1ccc(N=NNc2cccc([N+](=O)[O-])c2)cc1`, the signal change vs control minus 3*SD hit threshold (margin above threshold, higher = more increase) was -26.6%.
Under `Cc1ccc(C(=O)NC(C)c2ccc(C)c(C)c2)s1` (stereo unspecified) stands -19%.
To `COc1ccc(C2N=C(c3ccccc3)C(C)(C)N2O)cc1` (stereo unspecified) belongs -23.4%; to `CCCN(CC1CC1)C(=S)Nc1ccccc1F`, -25.8%.
To `N#Cc1ccc(-c2nc3ccc(Br)cc3c(=O)n2O)cc1` belongs -5.1%; to `CC1=[N+]([O-])C(C)(C)C(c2ccc(Br)cc2)=[N+]1[O-]`, -17%.
For `O=C(Cn1nc(-c2ccccc2)c2ccccc2c1=O)Nc1ccc(O)cc1`, the signal change vs control minus 3*SD hit threshold (margin above threshold, higher = more increase) was -37.1%.
To `COc1cccc(-c2nnc(Nc3nc4c(F)cccc4s3)o2)c1` belongs -7.5%; to `CC(=O)CSc1ncnc2sc3c(c12)CCC(C)C3` (stereo unspecified), 49% (active); to `Oc1c(Cl)cc(Cl)cc1C=Nc1ccc(Br)cc1`, 12.8% (active).
To `COc1cc(NC(=O)CCCOc2ccc(Cl)cc2Cl)c(C(=O)O)cc1OC` belongs -17.7%; to `Oc1c(Cl)cc(Cl)cc1Sc1cc(Cl)cc(Cl)c1O`, 53.5% (active).
To `CCc1ccc(NC(=S)Nc2cccc(OC)c2)cc1` belongs -32.4%; to `CC(NC(=O)c1ccc(F)cc1)c1ccc2c(c1)CCCC2` (stereo unspecified), -12.8%; to `O=C(N/N=C/C(Cl)=C/c1ccc([N+](=O)[O-])cc1)C(=O)Nc1ccc(C(=O)O)cc1`, -32.7%.
As for `C/C(=N\NC(=O)c1cc2ccccc2cc1O)c1ccccn1`, the signal change vs control minus 3*SD hit threshold (margin above threshold, higher = more increase) is -32.4%.
Under `CCOC(=O)N/N=C\c1ccc(-c2cc(Cl)ccc2Cl)o1` stands -32%.
Under `CN(c1ccccc1)S(=O)(=O)c1ccc(Cl)c(C(=O)Nc2nn[nH]n2)c1` stands -24.2%.
For `NC(=O)c1cccc(N=Cc2cc(Cl)cc(Cl)c2O)c1`, the signal change vs control minus 3*SD hit threshold (margin above threshold, higher = more increase) is -22.3%.
Under `COC(=O)C1=NN(C(=O)c2ccc(Cl)cc2)C(O)(c2ccccc2)C1` (stereo unspecified) stands 17.7% (active); under `Cc1ccc(C(=O)NNc2cc(N3CCCC3)nc(N3CCCC3)n2)cc1`, -21.8%; under `COc1cccc(C=Nc2cc(C)cc(C)c2)c1O`, -7.5%.
